T cruzi growth-1: T. cruzi proliferation inhibition. T. cruzi beta-gal in NIH3T3, GalScreen luminescence, 90 h. inhibition, % at 8.34 µM. 77,000 compounds, 5.9% hits. AID 624255;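 active means mean inhibition above about 93%, with at least 55% of replicates each passing it, limit read from the data, passing the limit was not always enough; inconclusive means only one of those two conditions holds; inactive means neither condition holds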
C diff HTS: inhibitors of Clostridium difficile growth | 86,000 compounds, 0.25% hits | Clostridium difficile clinical isolate growth, OD600, 24 h; stronger effect = lower value | growth activity, negative = inhibition, % at 16 µg/mL (by protocol);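 active means mean growth activity at or below -80% and every replicate also at or below -80%; inconclusive means mean at or below -80% but some replicate above -80%; inactive means mean growth activity above -80%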
Pf Dd2 inh: P. falciparum Dd2 growth inhibition. activity change, % at 10 µM. 94,000 compounds, 2.3% hits. SYBR Green, 72 h; stronger effect = lower value; in the data active means activity change below about -80%; inconclusive means no clear call, values can overlap the other calls
T cruzi growth-2: blocks T. cruzi growth in NIH3T3 host cells. shares compounds with T cruzi growth-1. T. cruzi beta-gal in NIH3T3, GalScreen luminescence, 90 h. inhibition, % at 8.35 µM. 5,600 compounds, 72% hits. AID 651739;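 active means mean replicate inhibition above about 95% and at least 55% of replicates individually reaching it, limit read from the data; inconclusive means only one of the two criteria is met; inactive means neither criterion is met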
T cruzi growth-3: Trypanosoma cruzi proliferation inhibition; shares compounds with T cruzi growth-1; T. cruzi beta-gal in NIH3T3, GalScreen luminescence, 90 h; inhibition, % at 2.09 µM; 5,600 compounds, 21% hits; AID 651740;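 active means mean inhibition above about 95%, with at least 55% of replicates also reaching it, limit read from the data; inconclusive means meets just one of the two conditions; inactive means meets neither condition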
NIH3T3 tox: cytotoxicity in mouse NIH/3T3 fibroblasts | shares compounds with T cruzi growth-1 | NIH/3T3 viability, CellTiter-Glo ATP luminescence, 90 h | cytotoxicity (signal decrease), % at 8.35 µM | 5,600 compounds, 14% hits | AID 651742;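 active means mean signal decrease across replicates above about 35% based on untreated-well scatter, with enough replicates individually passing, limit read from the data; inconclusive means no rule stated though some were filed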
NIH3T3 tox 2: NIH/3T3 (mouse) viability loss. inhibition, % at 24.9 µM. NIH/3T3 viability, CellTiter-Glo ATP luminescence, 90 h. shares compounds with T cruzi growth-1. 5,600 compounds, 56% hits;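 active means mean loss of cell viability signal at or above a set limit, and enough replicates individually reaching it; inconclusive means meets only the mean limit or only the replicate share; inactive means meets neither condition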
Hits are given with their value; n = inactive; u = inconclusive; x = no result given. Compounds with a hit are over-represented: about 6.7% of the library has one in this group of screens.

SMILES	T cruzi growth-1	C diff HTS	Pf Dd2 inh	others
C[C@@H]1CN([C@H](C)CO)C(=O)c2cc(NC(=O)Nc3cccc4ccccc34)ccc2O[C@@H](C)CCCCO[C@@H]1CN(C)Cc1ccncc1	n	n	n
CNC[C@@H]1Oc2cc(C#Cc3ccccc3)ccc2S(=O)(=O)N([C@@H](C)CO)C[C@H]1C	x	n	n
C[C@H](CO)N1C[C@H](C)[C@H](CN(C)Cc2ccc(C(=O)Nc3ccccc3N)cc2)Oc2c(NC(=O)C3CCCCC3)cccc2C1=O	n	n	u
C[C@H](CO)N1C[C@H](C)[C@@H](CN(C)C(=O)Nc2cccc3ccccc23)OCCCC[C@H](C)Oc2ccc(NS(=O)(=O)c3cccs3)cc2C1=O	102.2	n	n	T cruzi growth-2=105.6;T cruzi growth-3=n;NIH3T3 tox=n;NIH3T3 tox 2=n
O=C(C[C@@H]1CC[C@H]2[C@@H](COC[C@@H](O)CN2C(=O)Nc2ccc(C(F)(F)F)cc2)O1)NCCc1ccncc1	n	n	n
CO[C@H]1CN(C)C(=O)c2cc(NC(=O)c3ccccc3F)ccc2OC[C@@H](C)N(C)C[C@H]1C	n	x	n
C[C@@H]1CN([C@H](C)CO)C(=O)c2cc(NC(=O)c3ccccc3)ccc2O[C@@H](C)CCCCO[C@@H]1CN(C)Cc1ccncc1	n	n	n
C[C@H]1CCCCO[C@@H](CN(C)C(=O)NC2CCCCC2)[C@@H](C)CN([C@@H](C)CO)C(=O)c2cc(NS(=O)(=O)c3ccccc3)ccc2O1	102.5	n	n	T cruzi growth-2=n;T cruzi growth-3=n;NIH3T3 tox=n;NIH3T3 tox 2=n
C[C@H]1CCCCO[C@H](CN(C)C)[C@@H](C)CN([C@@H](C)CO)C(=O)c2cc(NC(=O)CCC(F)(F)F)ccc2O1	n	n	n
C[C@@H]1CCCCO[C@@H](CN(C)Cc2ccc(C(F)(F)F)cc2)[C@@H](C)CN([C@@H](C)CO)C(=O)c2cc(NC(=O)c3ccncc3)ccc2O1	n	n	n
COc1cccc(NC(=O)N(C)C[C@@H]2Oc3cc(/C=C/c4ccccc4)ccc3S(=O)(=O)N([C@@H](C)CO)C[C@@H]2C)c1	x	n	n
C[C@@H]1CN([C@@H](C)CO)C(=O)c2cc(/C=C/c3ccccc3)cnc2O[C@@H]1CN(C)Cc1ccncc1	n	n	n
N#C[C@@H]1[C@@H](c2ccc(C3=CCCC3)cc2)[C@H](CO)N1C(=O)c1cccc(F)c1	n	n	n
C[C@@H]1CN([C@@H](C)CO)C(=O)c2c(c3ccccc3n2C)-c2ccccc2CO[C@H]1CN(C)S(=O)(=O)c1ccsc1	u	n	n	T cruzi growth-2=108;T cruzi growth-3=n;NIH3T3 tox=n;NIH3T3 tox 2=47
C[C@@H]1CN([C@@H](C)CO)C(=O)c2cc(NS(=O)(=O)c3ccccc3)ccc2O[C@@H](C)CCCCO[C@H]1CN(C)Cc1ccccc1	x	n	n
C[C@H](CO)N1C[C@H](C)[C@@H](CN(C)Cc2ccc(Oc3ccccc3)cc2)Oc2c(NC(=O)Nc3ccc4c(c3)OCO4)cccc2C1=O	u	n	n	T cruzi growth-2=109;T cruzi growth-3=n;NIH3T3 tox=n;NIH3T3 tox 2=n
O=C(c1cccnc1)N1C[C@H]2[C@@H](c3ccccc31)[C@@H](CO)N2C(=O)Nc1ccccc1	n	n	n
C[C@H](CO)N1C[C@H](C)[C@H](CN(C)Cc2ccc(Cl)c(Cl)c2)OCCCC[C@H](C)Oc2ccc(NC(=O)Nc3ccccc3)cc2C1=O	n	n	n
CCCC(=O)N1CC2(CN(S(C)(=O)=O)C2)c2c([nH]c3cc(OC)ccc23)[C@H]1CO	x	n	n
COc1ccc2c3c(n(C)c2c1)[C@H](CO)N(C)CC31CN(C(=O)Nc2cccc(F)c2)C1	x	n	n
COCC(=O)N(C)C[C@H]1Oc2cc(C3=CCCC3)ccc2S(=O)(=O)N([C@@H](C)CO)C[C@H]1C	x	n	n
O=S(=O)(c1ccccc1)N1CCCCN2[C@@H](CO)[C@H](c3ccc(-c4cncnc4)cc3)[C@@H]2C1	n	n	n
COc1cccc(C(=O)Nc2ccc3c(c2)OC[C@@H](C)N(CCc2ccccc2)C[C@H](C)[C@H](OC)CN(C)C3=O)c1	n	x	n

Source: PubChem (Broad Institute)
